Assay outcomes deposited in PubChem by National Center for Advancing Translational Sciences (NCATS).
Vaccinia mCherry: inhibitors of vaccinia virus infection (mCherry reporter signal); Potency, µM (top dose mostly 36.5 µM), inactives show at the highest dose activity change, negative = inhibition, hits mostly inhibitors; Vaccinia virus mCherry reporter infection, fluorescence; hit rate 0.63% among 310,000; calls by dose curve; tested in A549 cells; also: nearly all actives have a fitted effect of over 35% in size
AMA1-RON2 inh: disrupts binding of P. falciparum AMA1 to RON2 | AlphaScreen AMA1-biotinylated RON2 peptide binding | Potency, µM (titrated, usually from 58.2 µM), without a hit: at the top dose activity change, negative = inhibition, most hits filed as inhibitors | hit rate 0.2% among 360,000;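 also: 0% = vehicle wells and -100% = peptide control; nearly all actives have a fitted effect of over 45% in size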
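AMA1 (3D7) with his tag at 25 nM final met compounds first, then biotinylated RON2 peptide at 25 nM; detection used donor plus acceptor beads, 10 µg/mL apiece, read by AlphaScreen after 30 min at room temperature.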
Pf growth 48h: P. falciparum growth inhibition at 48 hours (one generation). P. falciparum luciferase growth in erythrocytes, 48 h. Potency, µM (doses to about 28.7 µM), for the others: at the top dose activity change, negative = inhibition, most hits filed as inhibitors. hit rate 5.9% among 310,000
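Luminescence readout; reporter = integrated firefly luciferase in P. falciparum. RBC culture at 2% hematocrit, 0.1% parasitemia final, 37 C/5% CO2; decreased signal taken as growth inhibition.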
Pf growth 96h: P. falciparum growth inhibition at 96 hours. AID 504834. hit rate 6.9% among 320,000. P. falciparum luciferase reporter growth, 96 h. Potency, µM (series often up to 28.7 µM), inactives show at the top dose activity change, negative = inhibition, hits mostly inhibitors
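P. falciparum expressing integrated firefly luciferase grown in erythrocytes (2% hematocrit, 0.05% parasitemia final) with compounds for 96 hours at 37 C, 5% CO2. Growth inhibition read as loss of luminescence after adding luciferase detection reagent.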
Vaccinia Venus: vaccinia inhibition (Venus reporter); Vaccinia virus Venus reporter expression, fluorescence; Potency, µM (series often up to 36.5 µM), for inactives: at the highest dose activity change, negative = inhibition, most hits filed as inhibitors; hit rate 0.46% among 330,000; calls by dose curve; tested in A549 cells; also: nearly all actives have a fitted effect of over 30% in size
The depositor's hits bear a star; i = inactive; ? = inconclusive; nt = not tested or not shown; ! = not confirmed by another sample; [ ] = another dose, or the depositor's remark. Compounds with a hit are over-represented: about 8.7% of the library has one in this group of screens. Unless noted, calls follow the shape of the dose curve; as a rule, active = well fitted curve in the direction sought with a large enough effect; inconclusive = small, poorly fitted or top-dose-only effect, or another doubt; inactive = no such curve, though single readings can be large; an effect the other way counts as inactive or inconclusive. Unless noted, % is scaled to controls: 0 for no effect and ±100 for the full control effect; potency is read from the fitted curve at half-maximal effect.

SMILES	Vaccinia mCherry	AMA1-RON2 inh	Pf growth 48h	Pf growth 96h	Vaccinia Venus
Cc1ccccc1OCC(=O)NCC(c1ccco1)N1CCCCC1 (centres undefined)	-6%	-12%	22%	?	-6%
CCOC(=O)c1ccc(NC(=O)Nc2ccc(F)cc2)cc1	-27%	54%	nt	13µM*	-21%
O=C1C(=O)N(CCN2CCOCC2)C(c2ccncc2)/C1=C(/O)c1ccc2c(c1)OCO2 (centres undefined)	-17%	0%	5%	8.3µM*	-18%
Cc1ccc2c(c1)c1c(c(=O)n(-c3ccccc3C)c(=O)n1CC(=O)NCCC1=CCCCC1)n2C	3%	nt	nt	nt	-1%
Cc1c(C(=O)N(Cc2ccc(N(C)C)cc2)CC2CCCO2)oc2ccc(Cl)cc12 (centres undefined)	-13%	nt	nt	nt	-6%
NC(=O)c1ccsc1NC(=O)CSc1ccccc1F	-2%	-3%	98%	9.3µM*	-8%
O=S(=O)(c1ccccc1OC(F)(F)F)N1CCN(c2ccnc3cc(Cl)ccc23)CC1	nt	-16%	9.3µM*	2.3µM*	nt
COc1ccccc1-c1cn(S(=O)(=O)c2ccc(C)cc2)nc1N	nt	14%	-26%	-5%	-26%
CC(C)c1c(C(=O)NCc2cccnc2)cnn1-c1nccc(-c2cccs2)n1	-4%	nt	nt	nt	-4%
CCOc1ccccc1Nc1ccc2cc(S(=O)(=O)N3CCCCC3)ccc2n1	?	nt	nt	nt	-29%
COc1ccccc1CNCC(=O)Nc1cc(S(=O)(=O)N2CCCCC2)ccc1C	-22%	45%	nt	nt	-21%
COc1ccc(C(=O)NCCN(C)C)c2nc3ccccc3cc12	1µM*	4%	nt	nt	6.3µM*
COc1ccc(NC(=O)N2CCC(n3c(C)nc4cccnc43)CC2)cc1OC	0%	nt	nt	nt	12%
Cc1ccc(S(=O)(=O)N2CCc3cc(C(=O)NCCc4ccccc4)ccc32)cc1	-19%	nt	nt	nt	-18%
COc1cccc(C(c2sc3nc(-c4ccco4)nn3c2O)N2CCC(O)CC2)c1 (centres undefined)	-7%	nt	nt	nt	-2%
O=C1c2ccccc2C(=O)c2[nH]c(=O)[nH]c21	1.3µM*	-15%	nt	1.7µM*	2.8µM*
Cc1cc(OCCOCCN2CCCC2)ccc1C(C)C	nt	-7%	?	10µM*	nt
CCCOC(=O)/C(=C\c1ccc([N+](=O)[O-])o1)NC(=O)c1ccccc1	?	4%	?	0.41µM*	?
CNC(=O)COc1coc(CN2CCN(c3ccccc3)CC2)cc1=O	-13%	-3%	7%	-14%	5%
O=[N+]([O-])c1ccccc1/C=C/C=N/Nc1ccc(S(=O)(=O)Nc2ccc(Cl)cc2)cc1[N+](=O)[O-]	-20%	?	12µM*	-7%	-27%
COc1ccc(NC(=O)c2cc(=O)c3cc(C)cc(C)c3o2)cc1	-9%	nt	nt	nt	-13%
CCN(CC)S(=O)(=O)c1cccc(-c2nnc(SCCCC(=O)c3ccccc3)o2)c1	nt	17%	?	?	nt
O=C(Cn1cnc([N+](=O)[O-])c1)Nc1cc(Oc2ccc(Cl)cc2Cl)cc([N+](=O)[O-])c1	nt	-11%	13µM*	-18%	?
Cc1cccn2c(=O)c(C(=O)NC3CCCCC3C)c(O)nc12 (centres undefined)	i	28%	13µM*	?	-16%
COc1cccc(N2CC(NC(=O)c3cc(Cl)ccc3OC)CC2=O)c1 (centres undefined)	-5%[7.34 µM]	nt	nt	nt	-2%[7.34 µM]
SMILES	Vaccinia mCherry	AMA1-RON2 inh	Pf growth 48h	Pf growth 96h	Vaccinia Venus
CCN(CC)S(=O)(=O)c1ccc2[nH]cc(C(=O)NCCc3ccc(OC)c(OC)c3)c(=O)c2c1	nt	0%	?	8.3µM*	4%
Cc1nn(Cc2ccc(Cl)c(Cl)c2)c(C)c1NC(=O)c1cc(CC(C)C)on1	11µM*	-1%	?	0.33µM*	?
CCOc1ccc(Cc2nccc3cc(OCC)c(OCC)cc23)cc1OCC	?	nt	?	4.1µM*	-28%
Cc1ccccc1NC(=O)n1ncc2cc(Cl)ccc21	-21%	-15%	35%	-29%	2%
O=S(=O)(c1ccccc1)N(CC(F)(F)F)c1ccc(C(O)(C(F)(F)F)C(F)(F)F)cc1	?	11%	nt	nt	11µM*!
C/C(=N\Nc1ccc(S(=O)(=O)Nc2ccccc2)cc1[N+](=O)[O-])c1ccncc1	nt	nt	10µM*	?	nt
